Results filed as inconclusive are left out. The source made the active and inactive calls. Calls follow the shape of the dose curve; as a rule, active = well fitted activation curve with a large enough effect; inconclusive = small, poorly fitted or top-dose-only effect; inactive = no such curve, though single readings can be large or run the other way.

Sequence of Rap guanine nucleotide exchange factor 3 (Homo sapiens) (O95398 whole entry, looked up): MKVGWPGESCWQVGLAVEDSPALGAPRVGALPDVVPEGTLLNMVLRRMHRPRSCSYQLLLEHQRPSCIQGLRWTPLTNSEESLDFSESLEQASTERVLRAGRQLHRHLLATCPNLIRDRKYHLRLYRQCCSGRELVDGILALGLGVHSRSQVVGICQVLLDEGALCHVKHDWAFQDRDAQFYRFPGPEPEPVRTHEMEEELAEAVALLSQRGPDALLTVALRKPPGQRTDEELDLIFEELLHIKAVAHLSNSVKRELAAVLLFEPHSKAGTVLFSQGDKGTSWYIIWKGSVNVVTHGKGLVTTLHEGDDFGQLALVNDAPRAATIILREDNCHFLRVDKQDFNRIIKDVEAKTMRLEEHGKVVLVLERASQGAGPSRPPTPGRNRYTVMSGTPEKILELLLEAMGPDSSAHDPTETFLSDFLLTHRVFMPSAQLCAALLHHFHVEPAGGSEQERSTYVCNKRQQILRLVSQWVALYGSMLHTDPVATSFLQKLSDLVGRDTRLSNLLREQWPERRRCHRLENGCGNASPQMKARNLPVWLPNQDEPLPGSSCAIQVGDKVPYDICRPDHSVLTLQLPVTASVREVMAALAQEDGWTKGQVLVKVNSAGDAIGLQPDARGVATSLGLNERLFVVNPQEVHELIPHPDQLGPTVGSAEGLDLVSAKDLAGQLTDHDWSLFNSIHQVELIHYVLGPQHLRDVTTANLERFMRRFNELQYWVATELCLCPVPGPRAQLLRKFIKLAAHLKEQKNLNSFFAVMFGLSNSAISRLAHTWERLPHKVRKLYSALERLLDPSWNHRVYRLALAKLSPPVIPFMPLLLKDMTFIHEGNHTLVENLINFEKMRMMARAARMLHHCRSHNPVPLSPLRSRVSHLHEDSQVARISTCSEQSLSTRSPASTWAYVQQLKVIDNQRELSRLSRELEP

The experiment addresses Rap guanine nucleotide exchange factor 3 (Homo sapiens) (UniProt O95398). The experiment can be described thus: Confirmatory qHTS for agonist of cAMP-regulated guanine nucleotide exchange factor 3 (EPAC1) (AID 1645881).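 Also: EPAC1 catalysed release of BODIPY-GDP from Rap1B seen as fluorescence loss; 100% = effect of cAMP agonist control; nearly all actives have a fitted effect of over 75% in size.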 The settings on record: EPAC1 Rap1B BODIPY-GDP exchange fluorescence; series mostly up to 154 µM; activation: at the top concentration. In general terms: qHTS replaces the single test concentration by a dilution series.
In the case of `Cc1nn(-c2ccccc2)c2nc(N)c(C#N)c(-c3ccc(O)c(O)c3)c12`, the “activation” value was 23.8% (inactive).
Next, `Cc1ccc(C)c(Oc2nc3c(c(=O)n(C)c(=O)n3C)n2Cc2ccccc2)c1`: 4.94% (inactive); `COc1ccc(C(=O)NCCn2cc(SCc3cccc(F)c3)c3ccccc32)cc1OC`: 13.7% (inactive); `CC(=O)Nc1ccc(Nc2nnc(-c3ccc(O)cc3)c3ccccc23)cc1`: 7.3% (inactive).
Next, `COc1ccc(-c2ccc(C(=O)NC(C)C)c3occc23)c(C)c1`: 13.6% (inactive); `O=c1[nH]c(Nc2ccc(F)cc2)cc2ccccc12`: 14.1% (inactive).
On to `O=C(Nc1cccc(S(=O)(=O)NCc2ccco2)c1)c1cc(-c2ccccc2)nc2ccccc12`, for which the “activation” value is 20.3% (inactive).
Next, `COc1ccc(Cl)cc1C1CC(=O)Nc2cc3c(cc21)OCCO3` (stereo not given): 6.79% (inactive).
Next, `CCOc1ccccc1C(=O)N1CCc2cc(OC)c(OC)cc2C1COc1ccc(OC)cc1` (stereo not given): 3.71% (inactive); `O=C(Nc1ccc(-c2cn3ccccc3n2)cc1)c1cccs1`: 10.4% (inactive).
The figure for `O=C(CSc1nc2ccccc2o1)N/N=C/c1ccc(O)c(O)c1` is 11.2% (inactive); for `Cc1cccc2sc(N(Cc3cccnc3)C(=O)c3cccs3)nc12` it is 18.5% (inactive).
As for `Cc1ccc2c(c1)-c1c(cnn1CC(=O)N1CCN(c3cccc(C(F)(F)F)c3)CC1)CO2`, the “activation” value is -31.5% (inactive).
The figure for `CC(C)C(NC(=O)C1CC(=O)N(Cc2ccccc2)C1)c1nc2ccccc2[nH]1` (stereo not given) is 25.1% (inactive); for `Cc1ccc2c(c1)N(Cc1cccc(Cl)c1)C(=O)c1cccnc1O2` it is 25.9% (inactive); for `Cc1nc2ccccc2c2oc(C(=O)Nc3ccc4c(c3)OCCO4)cc12` it is 18.1% (inactive).
`COc1ccc2c(c1)Cc1sc(NC(=O)c3ccccc3Br)nc1-2`: the “activation” value is 18.6% (inactive).
The figure for `COc1ccccc1CN(C)C(=O)C(c1ccccc1)c1ccccc1` is 17.9% (inactive); for `Cc1ccc(-c2nc3ccc(C)cn3c2Cc2cccc(F)c2)cc1` it is 23.9% (inactive).
The figure for `COc1ccc(Cl)cc1NC(=O)COC(=O)c1cc(NS(=O)(=O)c2cccs2)ccc1O` is 18.5% (inactive).
As to `Clc1ccc(OCCn2c(-c3ccco3)nc3ccccc32)cc1`, the “activation” value is 23.3% (inactive).
Next, `COc1ccc(CNc2ncnc3onc(-c4ccc(F)cc4)c23)cc1`: 12.2% (inactive); `Cc1cc[n+](-c2[nH]c(=O)sc2/C=N/N=C(\[O-])c2ccccc2)cc1`: 10.1% (inactive); `Cc1csc2nc(-c3cccc(NC(=O)c4cccc(F)c4)c3)cn12`: 8.56% (inactive).
The figure for `N#C/C(=C\c1ccc(-c2ccccc2C(=O)O)o1)c1nc2ccccc2[nH]1` is -3.77% (inactive); for `CCOc1cc2c(cc1/C=C/c1noc(C)c1[N+](=O)[O-])OC(C)C2` (stereo not given) it is -13.6% (inactive); for `Cc1cc(C)c2c(CN3CCCC3)cc(=O)oc2c1` it is 22.3% (inactive).
The figure for `Cc1ccc(SCC(=O)Nc2ccccc2N2CCOCC2)cc1` is 4.4% (inactive).
As to `N/C(CSc1nc(-c2ccccc2)c(-c2ccccc2)o1)=N\O`, the “activation” value is 24.4% (inactive).
Next, `O=C1NNC(c2ccccc2)=N/C1=C\c1ccccc1Cl`: 17.5% (inactive); `Nc1nc(CSc2ccc(Cl)cc2)nc(N2CCCCC2)n1`: 17.7% (inactive); `CCn1c(SCC(=O)c2ccc(O)c(O)c2)nnc1-c1ccccc1OC`: 15.8% (inactive).
Consider `O=C(Cn1c(=O)c2ccccc2n(CC(=O)Nc2ccc(Cl)cc2)c1=O)NCCc1ccccc1`, for which the “activation” value was -7.13% (inactive).
Regarding `O=[N+]([O-])c1cccc(S(=O)(=O)Nc2cccc(-c3ccc(N4CCCC4)nn3)c2)c1`, the “activation” value is 0.689% (inactive).
Turning to `COc1cccc2cc(/C(=N/O)c3ccccc3)oc12`, the “activation” value was 22.6% (inactive).
Take `C#Cc1ccc([C@H]2C=C(C(=O)NCc3ccccc3)O[C@@H](OCC)[C@@H]2CCCO)cc1`: the “activation” value is 62.3% (inactive).
The figure for `Cc1ccccc1C1(O)c2ccccc2-c2ccccc21` is 18.7% (inactive); for `Cc1ccc(C)c(CN2C(=O)C(O)(c3c[nH]c4ccccc34)c3ccccc32)c1` (stereo not given) it is 7.28% (inactive).
Consider `O=C(c1ccccc1Cc1ccccc1)N1CCN(S(=O)(=O)c2ccccc2Br)CC1`, for which the “activation” value was 12.8% (inactive).
As to `CCOC(=O)Nc1cc2c(c(N)n1)N=C(c1ccccc1)CN2`, the “activation” value was 26.3% (inactive).

For the origin of these results see PubChem BioAssay (NCATS).
